Bioassay records deposited in PubChem BioAssay by National Center for Advancing Translational Sciences (NCATS).
Sampled rows, rich in hits. Any-hit rate of the full collection: about 5.4%.
FMDV antiviral = antivirals against foot and mouth disease virus; FMDV antiviral cell-based qHTS; Potency, µM (titrated, usually from 57.9 µM), for the others: at the top dose activity change, negative = inhibition, most hits filed as inhibitors; 410,000 tested, 1.2% active; AID 1159524; calls by dose curve; tested in HEK293T cells; also: read-out not given here; nearly all actives have a fitted effect of over 45% in size
Marburg entry inh = Marburg virus entry inhibition; Marburg virus pseudotyped entry inhibition, cell reporter; Potency, µM (titrated, usually from 37.8 µM), for inactives: at the top dose activity change, negative = inhibition, most hits filed as inhibitors; 300,000 tested, 1.8% active; calls by dose curve; tested in HEK293 cells
Vaccinia Venus = inhibitors of vaccinia virus (Venus reporter); Vaccinia virus Venus reporter expression, fluorescence; Potency, µM (highest dose often 36.5 µM), for the others: top-dose activity change, negative = inhibition, actives largely listed as inhibitors; 330,000 tested, 0.46% active; calls by dose curve; tested in A549 cells; also: nearly all actives have a fitted effect of over 30% in size
VACV mCherry inh = vaccinia inhibition (mCherry reporter). Vaccinia virus mCherry reporter infection, fluorescence. Potency, µM (top dose mostly 36.5 µM), for the others: top-dose activity change, negative = inhibition, usual class: inhibitors. 310,000 tested, 0.63% active; calls by dose curve; tested in A549 cells; also: nearly all actives have a fitted effect of over 35% in size
Lassa entry inh = inhibitors of Lassa virus binding or cell entry | Lassa virus pseudotype entry inhibition, cell reporter | Potency, µM (series often up to 37.9 µM), for the others: top-dose activity change, negative = inhibition, most hits filed as inhibitors | 300,000 tested, 1.2% active; calls by dose curve; tested in HEK293 cells; also: nearly all actives have a fitted effect of over 50% in size
Sm TGR inh = blocks Schistosoma mansoni thioredoxin glutathione reductase; 360,000 tested, 3% active; AID 485364; Potency, µM (series often up to 114 µM), inactives show at the highest dose activity change, negative = inhibition, most hits filed as inhibitors; Q962Y6; purified TGR, DTNB reduction, TNB absorbance 405 nm; active = well fitted inhibition curve with a large enough effect; inconclusive = small, poorly fitted or top-dose-only effect; inactive = no such curve, though single readings can be large or run the other way; also: nearly all actives have a fitted effect of over 60% in size
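First, TGR (20 nM dispensed) and NADPH were mixed with compound. Second, a 15 min room-temperature incubation followed. Third, further NADPH and then DTNB were added to start the reaction. Finally, TNB absorbance was monitored kinetically.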
Numbers without * were called inactive; ! = not active in a repeat; [ ] = remark or other dose. % is scaled to controls: 0 for no effect and ±100 for the full control effect; potency is read from the fitted curve at half-maximal effect.

Screening Cc1csc(N(C(=O)c2cccc(S(=O)(=O)N3CCCC3)c2)c2ccccc2)n1 returned FMDV antiviral inconclusive, Marburg entry inh -16.8%, Vaccinia Venus -20.0%, Lassa entry inh -4.6% and Sm TGR inh -2.4%.
For Nc1nnc2c(n1)CCCC2 the results were FMDV antiviral -21.7%, Marburg entry inh 6.9%, Lassa entry inh 7.1% and Sm TGR inh 31.6µM*.
`N=c1c(C(=O)NCc2ccco2)cc2c(=O)n3ccccc3nc2n1Cc1ccccc1` gave FMDV antiviral -1.5%, Marburg entry inh inconclusive, Vaccinia Venus -31.2%, Lassa entry inh -5.6% and Sm TGR inh -11.3%.
`O=C(Cn1cnc2scc(-c3ccccc3)c2c1=O)NCc1ccco1` gave FMDV antiviral -6.6%, Vaccinia Venus -16.9% and VACV mCherry inh inactive.
Cc1ccc(NC(=O)/C=C/c2ccc(C)o2)c(C)c1 was read as FMDV antiviral 11.1%, Marburg entry inh inconclusive, Vaccinia Venus -10.9%, VACV mCherry inh -9.4%, Lassa entry inh 6.2%[46.1 µM] and Sm TGR inh 7.94µM*.
C=C1CCC[C@]2(C)C[C@H]3OC(=O)C(CN[C@@H](C)c4ccccc4)[C@H]3CC12 (some centres not stated) was read as FMDV antiviral -24.0%, Marburg entry inh inconclusive, Vaccinia Venus inconclusive, VACV mCherry inh inconclusive, Lassa entry inh inconclusive and Sm TGR inh 2.0%.
Screening O=C(NC1CC1)c1ccc(-c2nc3ccccc3s2)s1 returned FMDV antiviral inconclusive, Marburg entry inh 1.41µM*, Vaccinia Venus 14.2%, VACV mCherry inh 9.8%, Lassa entry inh 1.26µM* and Sm TGR inh 1.7%.
`O=C(N/N=C/c1c(O)n(CCc2ccccc2)c(=O)[nH]c1=O)c1ccncc1` gave FMDV antiviral -10.6%, Marburg entry inh 4.2%, Vaccinia Venus -1.9%, VACV mCherry inh -13.8%, Lassa entry inh 11.2% and Sm TGR inh 17.8µM*.
Cc1nc2ccccc2c(=O)n1/N=C/c1ccc(O)c(O)c1O was read as FMDV antiviral -9.8%, Vaccinia Venus -0.5%, VACV mCherry inh -1.2% and Sm TGR inh 44.7µM*.
For CC(=O)Nc1cccc(-c2csc(Nc3ccc(C)cn3)n2)c1 the results were FMDV antiviral -33.3%, Marburg entry inh inconclusive, Vaccinia Venus inconclusive, VACV mCherry inh inconclusive, Lassa entry inh 1.78µM* and Sm TGR inh 0.6%.
Screening O=C(O)CCc1ccc(-c2ccccc2)o1 returned FMDV antiviral -3.5%, Marburg entry inh -1.2%, Vaccinia Venus -1.2%, VACV mCherry inh inactive, Lassa entry inh 1.7% and Sm TGR inh 1.41µM*.
CCOC(=O)[C@]12C[C@]3(OC)CCN(C(=O)N[C@@H]1c1ccccc1)[C@@H]32 was read as Marburg entry inh 9.7%[14.2 µM] and Lassa entry inh -19.5%[14.3 µM].
CC1CCN(c2ncnc3c2cnn3-c2ccc(F)cc2)CC1 was read as FMDV antiviral 7.6%, Vaccinia Venus -0.9%, VACV mCherry inh 1.3%, Lassa entry inh 26.9%[46.1 µM] and Sm TGR inh 3.3%.
Screening COc1ccc(-c2[nH]ncc2C(=O)NCc2cccc(Cl)c2)cc1 returned FMDV antiviral -17.3%, Marburg entry inh -22.6%[46.1 µM], Vaccinia Venus -19.7%, VACV mCherry inh -13.4% and Sm TGR inh -0.9%.
COc1ccc(Cn2c(=O)c3oc4ccccc4c3n(CC(=O)Nc3c(C)cccc3C)c2=O)cc1 was read as FMDV antiviral -7.9%, Vaccinia Venus -12.1%, VACV mCherry inh -9.3%, Lassa entry inh 15.1%[46.1 µM] and Sm TGR inh 4.3%.
Screening COc1ccc(-n2c(-c3ccco3)nc3c(cnn3-c3ccc(C)cc3)c2=O)cc1 returned FMDV antiviral 39.8µM*!, Marburg entry inh 0.9%[46.1 µM], Vaccinia Venus -24.9%, VACV mCherry inh inconclusive, Lassa entry inh inconclusive and Sm TGR inh -12.8%.
